FBPA Giardia inh = qHTS Assay for Inhibitors of Fructose-1,6-bisphosphate Aldolase from Giardia Lamblia. A8B2U2. purified Giardia FBPA. Potency, µM (doses to about 59.6 µM), inactives show at the highest dose activity, negative = inhibition, most hits filed as inhibitors. 290,000 tested, 0.71% active. AID 2451, 2010; also: potency is read from the fitted curve at half-maximal effect; nearly all actives have a fitted effect of over 55% in size
Target sequence (A8B2U2 whole entry, looked up): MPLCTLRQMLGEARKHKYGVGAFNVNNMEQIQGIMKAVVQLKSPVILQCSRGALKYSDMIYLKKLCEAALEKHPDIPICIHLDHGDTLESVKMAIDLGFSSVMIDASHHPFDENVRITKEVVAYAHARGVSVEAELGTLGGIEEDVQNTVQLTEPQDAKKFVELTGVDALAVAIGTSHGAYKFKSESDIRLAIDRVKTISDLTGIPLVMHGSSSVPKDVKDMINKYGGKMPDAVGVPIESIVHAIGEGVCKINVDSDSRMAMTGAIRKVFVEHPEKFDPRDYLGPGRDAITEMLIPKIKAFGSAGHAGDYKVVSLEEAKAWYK
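Giardia FBPA (40 nM reagent) was preincubated 10 min at RT with compound (up to 57.5 uM final), then substrate plus GAPDH/TPI/NAD/arsenate coupling system with diaphorase/resazurin was added; resorufin fluorescence (525/598 nm) was read after 20 min.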
Pf growth 48h = Primary qHTS for delayed death inhibitors of the malarial parasite plastid, 48 hour incubation | P. falciparum luciferase growth in erythrocytes, 48 h | Potency, µM (series often up to 28.7 µM), for inactives: at the highest dose activity change, negative = inhibition, most hits filed as inhibitors | 310,000 tested, 5.9% active | AID 504832, 2011; also: potency is read from the fitted curve at half-maximal effect
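Growth was read as firefly luciferase luminescence after a 48 h, 37 C, 5% CO2 exposure of compounds to reporter-bearing P. falciparum cultures (0.1% parasitemia, 2% hematocrit final) in Albumax-supplemented RPMI 1640.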
Sm TGR inh = qHTS Assay for the Inhibitors of Schistosoma Mansoni Peroxiredoxins; Schistosoma mansoni thioredoxin glutathione reductase (TGR), Q962Y6; purified TGR, DTNB reduction, TNB absorbance 405 nm; Potency, µM (highest dose often 114 µM), for the others: top-dose activity change, negative = inhibition, actives largely listed as inhibitors; 360,000 tested, 3% active; also: potency is read from the fitted curve at half-maximal effect; nearly all actives have a fitted effect of over 60% in size
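TGR 20 nM + NADPH 100 uM (dispensed conc.), cpd preinc 15 min RT; start with NADPH (500 uM addition) then DTNB (15 mM addition). Kinetic TNB absorbance, 405 nm filter. Four-parameter Hill fit across titration.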
HCMV antiviral = qHTS Assay for inhibitors of the human cytomegalovirus (HCMV); HFF cells, HCMV-luciferase reporter, 72 h; active compounds read low; activity change, negative = inhibition, % at 57.5 µM; 410,000 tested, 4.5% active; in the data active = activity change below about -60%; inconclusive = no clear call, values can overlap the other calls; inactive = above about -39%
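Cell-based, HFFs, 1000 cells/well, 16 h 37C; cpds in DMSO + HCMV-luc, MOI 1 PFU/cell; 72 h 37C; OneGlo luminescence after 5 min RT; norm. to buffer vs Salinomycin 10uM.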
Pf growth 96h = Primary qHTS for delayed death inhibitors of the malarial parasite plastid, 96 hour incubation; P. falciparum luciferase reporter growth, 96 h; Potency, µM (titrated, usually from 28.7 µM), without a hit: at the top dose activity change, negative = inhibition, most hits filed as inhibitors; 320,000 tested, 6.9% active; AID 504834, 2011; also: potency is read from the fitted curve at half-maximal effect
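Erythrocytes infected with luciferase-expressing P. falciparum were dispensed at 2% hematocrit and 0.05% parasitemia (final), then incubated with compounds 96 hours at 37 C in 5% CO2. Luminescence after detection reagent addition reported growth.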
Starred values were filed as active, the others as inactive; ? = inconclusive; / = not tested or not shown; [ ] = remark or other dose. Most compounds without a hit are left out; they make up all but 14% or so of the library. Unless noted, calls follow the shape of the dose curve; as a rule, active = well fitted curve in the direction sought with a large enough effect; inconclusive = small, poorly fitted or top-dose-only effect, or another doubt; inactive = no such curve, though single readings can be large; an effect the other way counts as inactive or inconclusive. % is scaled to controls: 0 for no effect and ±100 for the full control effect.

SMILES	FBPA Giardia inh	Pf growth 48h	Sm TGR inh	HCMV antiviral	Pf growth 96h
CC(=O)N(C)C[C@@H]1OCc2ccccc2-c2c(n(C)c3ccccc23)C(=O)N([C@@H](C)CO)C[C@@H]1C	/	/	/	10	/
CCS(=O)(=O)c1nc(S(=O)(=O)c2ccc(C)cc2)c(N2CCCC(C)C2)s1 (centres undefined)	/	?	-10%	?	?
COc1ccc(CN(C)C(=O)c2ccc(OCC(=O)Nc3cccc(C(F)(F)F)c3)c(OC)c2)c(OC)c1	/	?	-2%	-83*	?
CCOC(=O)C1(CC2CC2)CCN(Cc2cnc(-c3ccccc3C)nc2)CC1	2%	13µM*	5%	-9	?
COc1cc2ccccc2cc1C(=O)N1CCN(C(C)=O)CC1	/	-8%	-1%	18	-10%
COc1cc(/C=N/n2nnnc2N)ccc1O	2%	/	11%[11.4 µM]	57	13µM*
Cc1ccc(N(Cc2cc3ccc(C)cc3[nH]c2=O)C(=O)c2ccco2)c(C)c1	-1%	?	8.9µM*	-15	?
O=C(Nc1nnc(CSCc2ccccc2F)s1)c1cccc([N+](=O)[O-])c1	?	19%	-1%	?	13µM*
Cc1cccc(CNc2ncncc2-c2cccc(NS(C)(=O)=O)c2)c1	0%	/	/	/	/
O=C(Nc1ccc(Oc2ccccc2)cc1)c1csc([C@H]2C[C@H](O)[C@@H](CO)O2)n1	/	/	/	-97*	/
COc1cc(C(=O)N/N=C(\C)c2ccc3c(c2)OCO3)cc(OC)c1OC	8%	7%	-5%	-26	5%
CC1(C)NC(=O)N(CC(O)CN(c2ccccc2)S(=O)(=O)c2ccccc2[N+](=O)[O-])C1=O (centres undefined)	-6%	7%	-6%	-7	3%
CCOC(=O)c1cnc2ccc(Cl)cc2c1NCCN(C)C	?	?	-25%	-16	4.7µM*
Cc1nc2ccc(S(=O)(=O)NC(C(=O)NCc3ccc(Cl)cc3)C(C)C)cc2s1 (centres undefined)	/	/	-1%	-15	/
Cc1cc(-c2nn(-c3ccccc3F)cc2CN2CCC(C(N)=O)CC2)c(C)s1	1%	-2%	45µM*	-13	8.3µM*
CCOc1ccc(S(=O)(=O)N(CC)CC)cc1NC(=O)c1ccc(N2CCCC2=O)cc1	/	10µM*	-19%	27	?
COc1ccccc1NS(=O)(=O)c1cc(NC(=O)c2[nH]c(C)c(C(C)=O)c2C)ccc1N1CCOCC1	-12%	7.4µM*	-3%	-90*	?
Cc1ccc(Nc2cnn(C34CC5CC(CC(CC(=O)O)(C5)C3)C4)c(=O)c2Cl)cc1C	4%	/	-1%	?	?
COc1ccc(C(=O)/C=C2\Sc3ccccc3N2C)cc1	?	31%	/	127	169%
CC(C)(C)c1ccc(C(=O)c2c[nH]c(C(=O)NCCc3ccccn3)c2)cc1	5%	10µM*	-1%	36	?
O=C(/C=C/c1ccccc1)N(Cc1cccc(Cl)c1)C1CCS(=O)(=O)C1 (centres undefined)	3%	6.6µM*	-6%	6	4.1µM*
CCOc1ccc(-c2cc3c(=O)n(CC(=O)Nc4cc(F)ccc4C)ccn3n2)cc1	/	/	5%	44	/
O=C(/C=C/c1ccc([N+](=O)[O-])s1)N1CCN(c2ccccc2)CC1	3%	?	-15%	-70*	?
NC(=O)c1cccc(C(N)=O)n1	4%	8%	-3%	-38	8.3µM*
CCOc1ccccc1CNC(=O)c1cc2oc3ccccc3c2n1C	-5%	?	-1%	-85*	/
SMILES	FBPA Giardia inh	Pf growth 48h	Sm TGR inh	HCMV antiviral	Pf growth 96h
COc1cccc(-c2nn(-c3ccc(C)cc3)cc2C(=O)N2CCc3cc(OC)c(OC)cc3C2)c1	/	9.3µM*	-9%	21	?
CC(C)[C@@H](CC(=O)N[C@@H]1CCNC[C@H]1C(=O)N[C@H](CC(=O)N[C@@H](CCC(=O)O)CC(=O)O)Cc1ccccc1)NC(=O)C[C@H](Cc1c[nH]c2ccccc12)NC(=O)[C@@H]1CCCC[C@H]1N	8%	/	/	/	/
Cn1cnc(S(=O)(=O)N2CCC(C(=O)N3CCN(c4ccc(Cl)cc4)CC3)CC2)c1	/	/	-9%	-14	/
COC(=O)Cc1nnc(SCC(=O)Nc2ccccc2)c2ccccc12	/	?	-6%	-23	-26%
O=C(NC1CC1)c1[nH]c(C(F)(F)F)nc1-c1ccccc1	/	/	/	-11	/
O=C1[C@H]2[C@@H](c3ccc(F)cc3)N3C(=O)N(c4cccc(Cl)c4)C(=O)[C@@]3(Cc3ccc(Cl)cc3)[C@H]2C(=O)N1C1CCCCC1	-4%	4.7µM*	-29%	30	5.2µM*
COC(=O)c1ccc(Cl)c(NC(=O)Cc2ccccc2[N+](=O)[O-])c1	3%	12%	-7%	-72*	19%
CCc1ccc(N2C(=O)NC(=O)/C(=C\c3cc(C)n(-c4cc(C(=O)O)cc(C(=O)O)c4)c3C)C2=O)cc1	-15%	-26%	8.9µM*	-8	32%
OCCNCc1cccc2ccccc12	-9%	24%	6%	-4	-28%
CCCCn1c(N)c(N(CCOC)C(=O)C2CCN(S(=O)(=O)c3ccc(F)cc3)CC2)c(=O)[nH]c1=O	/	-5%	-3%	-36	-3%
O=C(CSc1nnc(Cc2ccccc2)o1)NCc1ccco1	2%	-15%	45µM*	55	-23%
COc1ccc(NC(=S)N2CCCN(Cc3cccc(Cl)c3)C2)cc1	-11%	?	4%	0	-12%
O=C(C1CCC1)N1CCC(c2nc3c(nnn3Cc3c(F)cccc3Cl)c(=O)[nH]2)CC1	4%	13µM*	0%	-32	56%
CC(=O)N[C@H]1[C@H](O[C@@H]2c3ccc(c(Cl)c3)Oc3cc4cc(c3O[C@@H]3O[C@H](CO)[C@@H](O)[C@H](O)C3C)Oc3ccc(cc3Cl)C[C@H]3NC(=O)[C@@H](N)c5ccc(O)c(c5)Oc5cc(O)cc(c5)[C@H](NC3=O)C(=O)N[C@H]4C(=O)N[C@H]3C(=O)N[C@@H]2C(=O)N[C@@H](C(=O)O)c2cc(O)cc(O[C@H]4O[C@H](CO)[C@@H](O)C(O)[C@@H]4O)c2-c2cc3ccc2O)O[C@H](CO)[C@@H](O)[C@@H]1O (some centres undefined)	/	-5%[12.8 µM]	/	/	?
CC[C@@H](C)C(N)C(=O)O (some centres undefined)	-2%	6%	/	/	-11%
COc1ccc(/C=C(/NC(=O)c2ccccc2OC)C(=O)Nc2ccc(C(=O)O)cc2)cc1	/	-9%	1%	-23	9.3µM*
O=C(CSc1nc2c(c(=O)n1-c1ccc(Cl)cc1)SCC2)Nc1nccs1	-5%	5.2µM*	6%	-2	-8%
CC(C)c1nc2ccc(C(=O)NCc3ccc(F)cc3)cc2o1	/	/	1%	35	/
COc1ccc(Cn2c(C(=O)O)c(CNCc3ccccc3F)c3ccc(OC)cc32)cc1	/	/	-2%	-76*	/
COc1ccc(F)cc1C(=O)C1CCCN(C(=O)c2cccc(N(C)C)c2)C1 (centres undefined)	-7%	5.9µM*	13%	?	?
O=C(Nc1ccc(S(=O)(=O)Nc2ncccn2)cc1)c1nn(Cc2ccccc2)c(=O)c2ccccc12	-2%	1.9µM*	1%	-12	?
COc1ccccc1CCNC(=O)C(=O)NCC1OCCN1S(=O)(=O)c1ccc2c(c1)OCCO2 (centres undefined)	/	?	-13%	62	?
O=c1cc(-c2ccccc2[N+](=O)[O-])oc2ccccc12	1%	-3%	/	-66*	0%
CCCOC(=O)c1ccc(NC(=O)c2ccccc2OC)cc1	-6%	3%	6%	-26	22%
Nc1ccc(S(=O)(=O)NC2(C(F)(F)F)NC(=O)N(Cc3ccccc3)C2=O)cc1 (centres undefined)	1%	3%	6%	-16	21%

High-throughput results: PubChem, National Center for Advancing Translational Sciences (NCATS)
